Hits are enriched below; roughly 5.5% of the tested compounds scored in any of these assays.
CBFb-RUNX1 inh – blocks binding between human CBF-beta and RUNX1. Q01196+Q13951. AlphaScreen CBFb-His/RUNX1-biotin binding, biochemical. Potency, µM (titrated, usually from 59.8 µM), hits mostly inhibitors. 230,000 tested, under 10 active
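Read-out: AlphaScreen. Format: His-CBF-beta with biotinylated RUNX1 (30 nM each) preincubated 20 min, compound 15 min, Ni-chelate plus streptavidin beads 90 min; room temperature throughout.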
RORg inh – ROR gamma (mouse) transcription inhibition | P51450 | Drosophila S2 Gal4-RORgamma UAS-luciferase reporter, 20 h | Potency, µM (top dose mostly 53.6 µM), most hits filed as inhibitors | 310,000 compounds, 5.4% hits | AID 2551; also: nearly all actives have a fitted effect of over 60% in size
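In this cell-based reporter format, copper sulfate (700 uM final) drives Gal4–ROR gamma fusion expression from a metallothionein promoter in Drosophila Schneider cells; compounds preincubated 1 hr, reporter read after 20 hr at ambient temperature.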
MBNL1 CUG block – MBNL1-poly(CUG) RNA binding inhibition; Q9NR56; TR-FRET MBNL1-His/biotin-(CUG)12 binding, 665/545 ratio; Potency, µM (titrated, usually from 57.5 µM), usual class: inhibitors; 280,000 compounds, 0.036% hits; AID 2675; active = well fitted inhibition curve with a large enough effect in the signal ratio, with a control signal flat, not every such curve was filed as active; inconclusive = small, poorly fitted or top-dose-only effect, or effect the other way, or a change in a side signal; inactive = no such curve, though single readings can be large or run the other way; the % refers to the signal ratio
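His-tagged MBNL1 binding to biotinylated (CUG)12 RNA was measured by TR-FRET using terbium anti-His antibody (0.055 ng/ul final) and streptavidin-XL665 (5 nM final). Compounds were titrated 92 nM to 58 uM; 60 min at room temperature.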
Six1-Eya2 blk – Six1/Eya2 interaction inhibition | Q15475+O00167 | AlphaScreen GST-Six1/His-Eya2 binding, biochemical; stronger effect = lower value | activity change, % (concentration not given with the values) | 360,000 compounds, 0.56% hits; in the data active = activity change below about -65%; inconclusive = mostly about -30% to -63%
Target sequence (O00167 whole entry, looked up): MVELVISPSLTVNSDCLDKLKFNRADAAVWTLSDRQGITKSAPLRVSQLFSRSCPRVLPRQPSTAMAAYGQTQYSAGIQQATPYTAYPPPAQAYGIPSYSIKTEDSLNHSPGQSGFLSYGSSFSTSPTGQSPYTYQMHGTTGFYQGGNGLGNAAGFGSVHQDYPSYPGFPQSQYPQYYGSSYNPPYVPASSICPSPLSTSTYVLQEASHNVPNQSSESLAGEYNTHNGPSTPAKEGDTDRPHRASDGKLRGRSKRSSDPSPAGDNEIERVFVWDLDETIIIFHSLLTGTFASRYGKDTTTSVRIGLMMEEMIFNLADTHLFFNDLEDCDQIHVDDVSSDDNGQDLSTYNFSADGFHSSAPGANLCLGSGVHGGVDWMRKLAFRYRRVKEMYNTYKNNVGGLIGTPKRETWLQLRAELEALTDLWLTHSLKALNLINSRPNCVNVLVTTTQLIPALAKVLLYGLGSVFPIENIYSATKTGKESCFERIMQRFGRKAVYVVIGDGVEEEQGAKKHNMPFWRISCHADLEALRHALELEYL
Target sequence (Q15475 whole entry, looked up): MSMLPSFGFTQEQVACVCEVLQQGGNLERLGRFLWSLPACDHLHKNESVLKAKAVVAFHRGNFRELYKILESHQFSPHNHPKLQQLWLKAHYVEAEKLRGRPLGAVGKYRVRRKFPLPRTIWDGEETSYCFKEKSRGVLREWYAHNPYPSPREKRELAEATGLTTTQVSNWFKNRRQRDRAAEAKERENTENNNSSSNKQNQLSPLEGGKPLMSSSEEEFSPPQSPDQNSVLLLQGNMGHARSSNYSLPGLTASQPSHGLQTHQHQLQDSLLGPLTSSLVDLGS
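Compounds are tested against tagged Six1 and Eya2 proteins bridged by glutathione donor and nickel acceptor beads; after a one-hour incubation at 37 °C without light, AlphaScreen emission is recorded.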
Gal4-VP16 FLuc – Gal4-VP16 reporter inhibition counter-screen; Drosophila S2 Gal4-VP16 UAS-luciferase, luminescence, 20 h; Potency, µM (doses to about 53.6 µM), actives largely listed as inhibitors; 310,000 compounds, 3.5% hits; AID 2546;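 also: Gal4-VP16 expression switched on by copper sulfate through the metallothionein promoter; nearly all actives have a fitted effect of over 50% in size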
CtBP-E1A blk – CtBP/E1A binding inhibition; 340,000 compounds, 0.49% hits; AlphaScreen GST-E1A/His-CtBP binding, 1536-well; stronger effect = lower value; activity change, % (no concentration beside the values); in the data active = activity change below about -65%; inconclusive = mostly about -30% to -63%
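Steps: dispense buffer (Tris pH 8.0, NaCl 300 mM, TCEP 1 mM, BSA, Tween 20); add 5X protein mix (GST-E1A, His-CtBP, 125 nM each); pin 23 nL compound; 2 h at 37 °C, dark; add 5X beads (50 ug/mL); 1 h; read.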
Hits are given with their value; n = inactive; u = inconclusive; x = not tested or not shown; [ ] = another dose, or the depositor's remark. Unless noted, calls follow the shape of the dose curve; as a rule, active = well fitted curve in the direction sought with a large enough effect; inconclusive = small, poorly fitted or top-dose-only effect, or another doubt; inactive = no such curve, though single readings can be large; an effect the other way counts as inactive or inconclusive.

SMILES	CBFb-RUNX1 inh	RORg inh	MBNL1 CUG block	Six1-Eya2 blk	Gal4-VP16 FLuc	CtBP-E1A blk
Cc1ccc(/C=N/NC(=O)CN2CCN(S(=O)(=O)c3ccc(Br)cc3)CC2)s1	n	u	x	n	u	n
CCC(C)NC(=S)NNC(=O)c1ccc(C(C)(C)C)cc1 (stereo unspecified)	n	10µM	n	n	8.91µM	n
Cc1ccc(C(=O)N/C(=C/c2ccco2)C(=O)NCCCn2ccnc2)cc1	n	n	n	u	n	n
O=C(NC(=S)NCc1ccco1)c1cccc(Cl)c1	x	6.31µM	n	x	8.91µM	x
COc1cc(CCN2C(=O)N[C@@H](c3ccccc3)C(C(C)=O)=C2C)cc(OC)c1OC	n	n	x	x	n	x
CCCCCn1c(SCC(=O)c2ccccc2)nc2cc(C(=O)NCC3CCCO3)ccc2c1=O (stereo unspecified)	x	x	x	n	x	n
C[C@H](NC(=O)c1ccco1)C(=O)Nc1nc(-c2ccccn2)cs1	x	x	x	-89	x	-89
COc1ccc(C2NC(=S)NC3=C2CCCC3=C2SCCS2)cc1 (stereo unspecified)	n	10µM	n	n	u	n
O=S(=O)(SC1=NCCN1)c1ccccc1	x	x	x	n	x	n
COc1cccc(NC(=S)NCc2ccc3c(c2)cc(C)n3C)c1	u	4.47µM	n	u	u	x
CC(C)Cn1c(SCC(=O)NC2CC2)nc2ccccc21	x	x	x	n	x	n
Cn1c(/C(C#N)=C(\O)c2ccc(Br)s2)nc2ccccc21	x	3.5µM	u	n	u	x
COCCn1c(SCC(=O)Nc2cc(C)on2)nc2ccccc2c1=O	x	x	x	n	x	x
Cc1ccc(-n2c(Cc3cccc4ccccc34)n[nH]c2=S)c(C)c1	n	1.1µM	n	n	u	n
COc1cccc(NC(=S)Nc2cc(C)cc(C)n2)c1	n	1.3µM	x	n	u	n
Cc1cccc(C(=O)NC(=S)Nc2cccc3nc(C)ccc23)c1	x	7.1µM	n	n	10µM	n
CCCc1ccc(C(=O)O/N=C(\N)c2ccccn2)cc1	x	12.6µM	n	n	11.2µM	n
Cc1ccc(NC(=S)Nc2ccccn2)cc1C	n	0.71µM	n	n	3.2µM	n
COC1CCCN(C(=O)c2ccc(OC3CCN(S(=O)(=O)N(C)C)CC3)cc2)C1 (stereo unspecified)	x	n	n	n	n	n
Cc1ccc(C(=O)Nc2ccc(N3CCN(C(=O)c4cccs4)CC3)cc2)c(Cl)c1	x	n	n	n	n	n
C=C(C)C1Cc2c(C)nn(-c3nc(C)cc(C)n3)c2C1 (stereo unspecified)	n	0.355µM	n	n	2µM	n
O=C(N/N=C/c1cccc(Oc2ccccc2)c1)c1ccc(O)cc1O	x	0.63µM	n	n	2.2µM	n
CCOC(=O)N/N=C1/C[C@@H](O)[C@@H](O)[C@@H]2[C@@H]3C(=O)N(C(C)(C)C)C(=O)[C@H]3CC[C@@H]12	n[13.1 µM]	n[10 µM]	x	x	n[10 µM]	x
COc1cccc(C(=O)N2N=C(c3ccccc3)CC2(O)C(F)(F)F)c1 (stereo unspecified)	n	18µM	x	n	20µM	n
CCN(CC)S(=O)(=O)c1cccc(C(=O)OCC(=O)NCc2ccccc2OC)c1	x	x	x	n	x	n
SMILES	CBFb-RUNX1 inh	RORg inh	MBNL1 CUG block	Six1-Eya2 blk	Gal4-VP16 FLuc	CtBP-E1A blk
O=C(N/N=C\C=C\c1ccco1)c1cc(-c2ccc3ccccc3c2)n[nH]1	n	2.2µM	n	n	1µM	x
CC(C)c1ccc(-c2csc3ncnc(N4CCN(C)CC4)c23)cc1	x	n	n	n	n	n
Cc1nnc(C)c2c(C)n(C(C)c3ccccc3)c(C)c12 (stereo unspecified)	n	n	n	n	n	n
O=C(NNC(=S)NC(=O)c1ccc(Br)cc1)c1ccc([N+](=O)[O-])cc1	x	11.2µM	n	n	u	x
NS(=O)(=O)c1ccc(NC(=O)COC(=O)CCCN2C(=O)c3cccc4cccc(c34)C2=O)cc1	x	x	x	n	x	n
COc1ccc(-c2cc3nc[nH]c(=O)c3s2)cc1	n	n	n	n	n	n
CCN1CCN(C2=C(NS(=O)(=O)c3ccccc3)C(=O)c3ccccc3C2=O)CC1	x	10µM	u	n	u	x
CN1C/C(=C/c2ccsc2)C(=O)/C(=C/c2ccsc2)C1	n	n	n	n	u	n
CCNc1nnc(-c2ccccc2OC)s1	n	n	n	n	n	n
CCCCC(=O)NC(=S)NNC(=O)c1ccc(Cl)cc1Cl	n	11.2µM	n	n	n	n
CCOc1ccc(NC(=O)CC(NCc2ccccn2)C(=O)O)cc1 (stereo unspecified)	u	n	n	-90	n	-92
N=C(N)c1ccc(N=Nc2c(O)ccc3c2[nH]c2ccccc23)cc1	x	x	x	u	x	-67
NNC(=O)COc1cccc2cccnc12	n	u	n	n	n	n
Cc1ccnc(NC(=O)Nc2ccc(Br)cc2Cl)c1	u	n	n	n	n	n
CC(C)Cn1c([N+](=O)[O-])nc2c1c(=O)[nH]c(=O)n2C	n	8.9µM	n	n	u	n
Cc1ccc(NC(=S)NC2CCN(Cc3ccccc3)CC2)cc1C	n	11µM	n	n	u	x
COc1ccc(N2CC(C(=O)OCC(=O)Nc3cccc(C)c3)CC2=O)cc1 (stereo unspecified)	x	n	n	n	n	n
S=C(NC1CCCCC1)NC1CCCCC1	n	2.8µM	x	x	u	x
CCCCN(CC(=O)NC1CC1)S(=O)(=O)c1ccc(OCC)cc1	x	x	x	n	x	n
CCC(=O)N1CCN(c2ccc(NC(=O)c3ccc([N+](=O)[O-])o3)cc2Cl)CC1	n	10µM	x	n	n	n
NC[C@@H](O)c1ccc(O)c(O)c1	x	n	x	x	n	x
CC(C)C[C@H](NC(=O)c1nc[nH]c1C(=O)N1CCN(C(=O)OC(C)(C)C)CC1)C(=O)OC(C)(C)C	n	2.82µM	n	n	u	n
Cc1cccc(NC(=O)/C=C/c2cccs2)n1	n	u	u	n	22µM	n
O=C(N/N=C/c1ccccc1Br)c1ccc(CSc2cccc3cccnc23)cc1	n	n	n	n	n	u
CCC(=O)NC(c1cccs1)c1cc([N+](=O)[O-])c2cccnc2c1O (stereo unspecified)	x	3.2µM	x	-85	5µM	-83
SMILES	CBFb-RUNX1 inh	RORg inh	MBNL1 CUG block	Six1-Eya2 blk	Gal4-VP16 FLuc	CtBP-E1A blk
CC(C)(C)NC(=O)CN(CCN1CCOCC1)C(=O)CNS(=O)(=O)c1ccccc1	x	n	n	n	n	n
N#CCC(=O)Nc1ccc(C(F)(F)F)cc1N1CCOCC1	n	n	n	n	n	n
Cc1ccnc(SCC(=O)Nc2sc3c(c2C#N)CCCC3)n1	n	u	n	n	7.1µM	n
Cc1cc(C)c(S(=O)(=O)Nc2nnc(C3CCCCC3)s2)c(C)c1	x	x	n	n	x	n
O=C(COC(=O)c1cccc(OC(F)F)c1)NCC1CCCO1 (stereo unspecified)	x	x	x	n	x	n
COCC(=O)Nc1nc2n(n1)C(c1ccc(OC)cc1)CC(c1ccc(OC)cc1)N2 (stereo unspecified)	n	n	n	n	n	n
COc1cccc(/C=N/Nc2nc(Nc3ccc([N+](=O)[O-])cc3)nc(N3CCCC3)n2)c1O	u	4.47µM	n	n	n	n
Cc1ccc(COc2ccsc2-c2n[nH]c(=S)n2C)cc1	n	2.8µM	n	n	7.1µM	n

Source: PubChem (National Center for Advancing Translational Sciences (NCATS))
